Test results taken from the supplement of paper PMC11732987, “Enantioselective OTUD7B fragment discovery through chemoproteomics screening and high-throughput optimisation” (Communications Chemistry, 2025).

Assays:
Test in all cases: log2 ratio of Biotin-Ahx-Ub-VS probe labelling (fragment/DMSO); higher = less target engagement (more negative = stronger competition), active = hit call of the paper (q ≤ 0.05, log2 ratio ≤ -1)
Details in all cases: compound concentration: 200 uM; treatment time: 3 h
USP34 = USP34 (UniProt Q70CQ2)
Summary of the method: (§1)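 Labelling with Biotin-Ahx-Ub-VS (0.5 µM final, 1 h) followed a 3 h triplicate treatment of HEK293T lysate (495 µg per sample, Tris/CHAPS/IGEPAL buffer with protease inhibitors) with fragment at 200 µM or vehicle. Labelled DUBs were NeutrAvidin-enriched, digested with LysC and trypsin, and run by diaPASEF LC-MS/MS. The values, average log2 fragment/vehicle ratios by unpaired t-test, come from global-median-normalised Spectronaut label-free quantities. Proteins with ≥2 unique peptides were used.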

USP36 = target: T1, USP36 (UniProt Q9P275)
T1 sequence (whole entry): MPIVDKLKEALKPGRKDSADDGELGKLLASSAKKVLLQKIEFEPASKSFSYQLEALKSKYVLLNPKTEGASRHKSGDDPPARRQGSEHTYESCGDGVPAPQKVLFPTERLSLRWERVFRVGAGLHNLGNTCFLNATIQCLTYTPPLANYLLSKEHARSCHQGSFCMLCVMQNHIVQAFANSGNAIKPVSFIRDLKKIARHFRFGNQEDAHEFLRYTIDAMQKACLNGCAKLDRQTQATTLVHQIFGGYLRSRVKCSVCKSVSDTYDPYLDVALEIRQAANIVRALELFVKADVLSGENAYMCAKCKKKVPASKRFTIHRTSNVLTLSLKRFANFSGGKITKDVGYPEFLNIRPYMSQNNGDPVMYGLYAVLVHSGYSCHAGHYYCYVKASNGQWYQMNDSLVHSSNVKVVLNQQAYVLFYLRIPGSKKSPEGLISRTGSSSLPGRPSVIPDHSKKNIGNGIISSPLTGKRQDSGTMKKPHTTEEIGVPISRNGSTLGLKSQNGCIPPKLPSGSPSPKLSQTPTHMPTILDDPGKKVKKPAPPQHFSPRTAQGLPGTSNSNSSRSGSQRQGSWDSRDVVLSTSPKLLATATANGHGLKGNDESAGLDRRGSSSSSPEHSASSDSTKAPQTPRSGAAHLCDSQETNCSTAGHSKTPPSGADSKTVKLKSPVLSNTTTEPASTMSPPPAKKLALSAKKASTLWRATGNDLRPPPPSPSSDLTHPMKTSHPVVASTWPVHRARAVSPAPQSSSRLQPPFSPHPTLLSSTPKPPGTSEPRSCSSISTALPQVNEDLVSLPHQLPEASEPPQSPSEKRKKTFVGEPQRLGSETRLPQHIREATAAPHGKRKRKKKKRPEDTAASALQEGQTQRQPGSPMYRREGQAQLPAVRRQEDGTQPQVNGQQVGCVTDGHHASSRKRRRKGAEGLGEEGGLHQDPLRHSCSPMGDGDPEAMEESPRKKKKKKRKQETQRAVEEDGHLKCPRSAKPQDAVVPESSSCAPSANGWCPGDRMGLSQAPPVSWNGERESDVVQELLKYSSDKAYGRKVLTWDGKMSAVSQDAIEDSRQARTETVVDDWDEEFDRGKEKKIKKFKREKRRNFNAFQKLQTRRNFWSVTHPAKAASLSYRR
Summary of the method: as §1

USP38 = target: T2, USP38 (UniProt Q8NB14)
T2 sequence (whole entry): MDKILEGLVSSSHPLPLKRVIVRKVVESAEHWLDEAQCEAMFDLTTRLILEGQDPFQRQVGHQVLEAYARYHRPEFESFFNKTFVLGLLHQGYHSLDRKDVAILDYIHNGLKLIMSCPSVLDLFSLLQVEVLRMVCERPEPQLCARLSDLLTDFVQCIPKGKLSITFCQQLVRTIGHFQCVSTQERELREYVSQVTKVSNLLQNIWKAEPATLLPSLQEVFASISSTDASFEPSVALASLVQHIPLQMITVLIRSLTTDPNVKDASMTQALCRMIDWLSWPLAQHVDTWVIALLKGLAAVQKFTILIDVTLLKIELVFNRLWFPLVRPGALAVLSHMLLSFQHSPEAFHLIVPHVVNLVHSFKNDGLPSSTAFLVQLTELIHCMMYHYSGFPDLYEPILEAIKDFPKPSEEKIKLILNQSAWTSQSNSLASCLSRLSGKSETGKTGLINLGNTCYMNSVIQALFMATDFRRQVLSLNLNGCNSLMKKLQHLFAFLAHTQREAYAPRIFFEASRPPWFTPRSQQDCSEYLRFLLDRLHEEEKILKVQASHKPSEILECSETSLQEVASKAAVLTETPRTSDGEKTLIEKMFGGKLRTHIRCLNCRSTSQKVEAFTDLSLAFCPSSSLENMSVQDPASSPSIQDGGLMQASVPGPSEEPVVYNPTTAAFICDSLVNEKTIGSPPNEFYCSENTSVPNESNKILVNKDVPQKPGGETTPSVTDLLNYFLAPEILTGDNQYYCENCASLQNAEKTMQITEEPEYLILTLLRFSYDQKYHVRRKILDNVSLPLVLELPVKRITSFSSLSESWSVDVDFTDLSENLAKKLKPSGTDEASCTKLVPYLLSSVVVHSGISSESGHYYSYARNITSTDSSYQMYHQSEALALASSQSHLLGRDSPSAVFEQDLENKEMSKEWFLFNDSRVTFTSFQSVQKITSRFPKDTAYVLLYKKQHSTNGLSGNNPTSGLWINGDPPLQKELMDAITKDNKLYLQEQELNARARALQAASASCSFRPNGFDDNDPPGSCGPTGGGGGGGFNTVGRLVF
Summary of the method: as §1

USP39 = target: T3, USP39 (UniProt Q53GS9)
T3 sequence (whole entry): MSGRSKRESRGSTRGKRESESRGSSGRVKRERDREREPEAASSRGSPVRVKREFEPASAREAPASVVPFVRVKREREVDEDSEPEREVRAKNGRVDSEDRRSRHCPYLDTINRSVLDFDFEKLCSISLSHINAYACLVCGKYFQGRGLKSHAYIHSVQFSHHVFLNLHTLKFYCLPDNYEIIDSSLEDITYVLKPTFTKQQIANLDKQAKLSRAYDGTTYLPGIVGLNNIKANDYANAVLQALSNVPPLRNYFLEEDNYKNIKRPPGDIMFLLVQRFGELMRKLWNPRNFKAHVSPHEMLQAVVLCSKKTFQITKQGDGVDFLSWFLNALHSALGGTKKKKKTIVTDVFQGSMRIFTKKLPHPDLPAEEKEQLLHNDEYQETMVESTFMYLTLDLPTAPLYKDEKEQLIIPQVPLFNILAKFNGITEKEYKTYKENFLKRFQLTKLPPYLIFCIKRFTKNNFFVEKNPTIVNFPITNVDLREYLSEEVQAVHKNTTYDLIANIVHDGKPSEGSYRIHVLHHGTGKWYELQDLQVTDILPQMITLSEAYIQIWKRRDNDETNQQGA
Summary of the method: as §1

USP4 = target: T4, USP4 (UniProt Q13107)
T4 sequence (whole entry): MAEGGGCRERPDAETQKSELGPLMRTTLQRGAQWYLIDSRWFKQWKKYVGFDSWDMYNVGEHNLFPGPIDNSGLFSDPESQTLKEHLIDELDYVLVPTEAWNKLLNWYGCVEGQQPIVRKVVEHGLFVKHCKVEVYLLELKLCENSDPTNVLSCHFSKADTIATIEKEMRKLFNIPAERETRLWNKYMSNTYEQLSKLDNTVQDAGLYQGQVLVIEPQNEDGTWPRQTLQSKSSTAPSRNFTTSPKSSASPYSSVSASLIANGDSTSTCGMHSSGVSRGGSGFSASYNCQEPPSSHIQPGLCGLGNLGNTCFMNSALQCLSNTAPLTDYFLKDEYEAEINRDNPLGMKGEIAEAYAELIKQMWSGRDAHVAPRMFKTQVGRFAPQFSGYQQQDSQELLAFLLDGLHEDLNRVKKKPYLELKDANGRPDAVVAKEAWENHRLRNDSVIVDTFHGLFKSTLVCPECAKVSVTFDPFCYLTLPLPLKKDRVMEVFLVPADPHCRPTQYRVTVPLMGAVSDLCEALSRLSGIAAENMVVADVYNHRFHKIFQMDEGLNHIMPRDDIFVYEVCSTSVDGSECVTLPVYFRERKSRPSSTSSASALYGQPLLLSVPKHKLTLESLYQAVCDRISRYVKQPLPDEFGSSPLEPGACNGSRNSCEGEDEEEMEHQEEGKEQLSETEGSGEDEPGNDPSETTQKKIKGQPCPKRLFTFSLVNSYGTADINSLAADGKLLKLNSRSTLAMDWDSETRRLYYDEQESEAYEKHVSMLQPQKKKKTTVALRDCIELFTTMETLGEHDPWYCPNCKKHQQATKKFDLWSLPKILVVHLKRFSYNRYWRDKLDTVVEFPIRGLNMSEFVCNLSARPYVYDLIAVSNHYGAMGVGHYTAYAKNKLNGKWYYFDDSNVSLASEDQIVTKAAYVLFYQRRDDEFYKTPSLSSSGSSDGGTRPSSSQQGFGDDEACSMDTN
Summary of the method: as §1

Measured: log2 ratio of Biotin-Ahx-Ub-VS probe labelling

Chain of USP34 (Q70CQ2 whole entry, the tested form may be a part): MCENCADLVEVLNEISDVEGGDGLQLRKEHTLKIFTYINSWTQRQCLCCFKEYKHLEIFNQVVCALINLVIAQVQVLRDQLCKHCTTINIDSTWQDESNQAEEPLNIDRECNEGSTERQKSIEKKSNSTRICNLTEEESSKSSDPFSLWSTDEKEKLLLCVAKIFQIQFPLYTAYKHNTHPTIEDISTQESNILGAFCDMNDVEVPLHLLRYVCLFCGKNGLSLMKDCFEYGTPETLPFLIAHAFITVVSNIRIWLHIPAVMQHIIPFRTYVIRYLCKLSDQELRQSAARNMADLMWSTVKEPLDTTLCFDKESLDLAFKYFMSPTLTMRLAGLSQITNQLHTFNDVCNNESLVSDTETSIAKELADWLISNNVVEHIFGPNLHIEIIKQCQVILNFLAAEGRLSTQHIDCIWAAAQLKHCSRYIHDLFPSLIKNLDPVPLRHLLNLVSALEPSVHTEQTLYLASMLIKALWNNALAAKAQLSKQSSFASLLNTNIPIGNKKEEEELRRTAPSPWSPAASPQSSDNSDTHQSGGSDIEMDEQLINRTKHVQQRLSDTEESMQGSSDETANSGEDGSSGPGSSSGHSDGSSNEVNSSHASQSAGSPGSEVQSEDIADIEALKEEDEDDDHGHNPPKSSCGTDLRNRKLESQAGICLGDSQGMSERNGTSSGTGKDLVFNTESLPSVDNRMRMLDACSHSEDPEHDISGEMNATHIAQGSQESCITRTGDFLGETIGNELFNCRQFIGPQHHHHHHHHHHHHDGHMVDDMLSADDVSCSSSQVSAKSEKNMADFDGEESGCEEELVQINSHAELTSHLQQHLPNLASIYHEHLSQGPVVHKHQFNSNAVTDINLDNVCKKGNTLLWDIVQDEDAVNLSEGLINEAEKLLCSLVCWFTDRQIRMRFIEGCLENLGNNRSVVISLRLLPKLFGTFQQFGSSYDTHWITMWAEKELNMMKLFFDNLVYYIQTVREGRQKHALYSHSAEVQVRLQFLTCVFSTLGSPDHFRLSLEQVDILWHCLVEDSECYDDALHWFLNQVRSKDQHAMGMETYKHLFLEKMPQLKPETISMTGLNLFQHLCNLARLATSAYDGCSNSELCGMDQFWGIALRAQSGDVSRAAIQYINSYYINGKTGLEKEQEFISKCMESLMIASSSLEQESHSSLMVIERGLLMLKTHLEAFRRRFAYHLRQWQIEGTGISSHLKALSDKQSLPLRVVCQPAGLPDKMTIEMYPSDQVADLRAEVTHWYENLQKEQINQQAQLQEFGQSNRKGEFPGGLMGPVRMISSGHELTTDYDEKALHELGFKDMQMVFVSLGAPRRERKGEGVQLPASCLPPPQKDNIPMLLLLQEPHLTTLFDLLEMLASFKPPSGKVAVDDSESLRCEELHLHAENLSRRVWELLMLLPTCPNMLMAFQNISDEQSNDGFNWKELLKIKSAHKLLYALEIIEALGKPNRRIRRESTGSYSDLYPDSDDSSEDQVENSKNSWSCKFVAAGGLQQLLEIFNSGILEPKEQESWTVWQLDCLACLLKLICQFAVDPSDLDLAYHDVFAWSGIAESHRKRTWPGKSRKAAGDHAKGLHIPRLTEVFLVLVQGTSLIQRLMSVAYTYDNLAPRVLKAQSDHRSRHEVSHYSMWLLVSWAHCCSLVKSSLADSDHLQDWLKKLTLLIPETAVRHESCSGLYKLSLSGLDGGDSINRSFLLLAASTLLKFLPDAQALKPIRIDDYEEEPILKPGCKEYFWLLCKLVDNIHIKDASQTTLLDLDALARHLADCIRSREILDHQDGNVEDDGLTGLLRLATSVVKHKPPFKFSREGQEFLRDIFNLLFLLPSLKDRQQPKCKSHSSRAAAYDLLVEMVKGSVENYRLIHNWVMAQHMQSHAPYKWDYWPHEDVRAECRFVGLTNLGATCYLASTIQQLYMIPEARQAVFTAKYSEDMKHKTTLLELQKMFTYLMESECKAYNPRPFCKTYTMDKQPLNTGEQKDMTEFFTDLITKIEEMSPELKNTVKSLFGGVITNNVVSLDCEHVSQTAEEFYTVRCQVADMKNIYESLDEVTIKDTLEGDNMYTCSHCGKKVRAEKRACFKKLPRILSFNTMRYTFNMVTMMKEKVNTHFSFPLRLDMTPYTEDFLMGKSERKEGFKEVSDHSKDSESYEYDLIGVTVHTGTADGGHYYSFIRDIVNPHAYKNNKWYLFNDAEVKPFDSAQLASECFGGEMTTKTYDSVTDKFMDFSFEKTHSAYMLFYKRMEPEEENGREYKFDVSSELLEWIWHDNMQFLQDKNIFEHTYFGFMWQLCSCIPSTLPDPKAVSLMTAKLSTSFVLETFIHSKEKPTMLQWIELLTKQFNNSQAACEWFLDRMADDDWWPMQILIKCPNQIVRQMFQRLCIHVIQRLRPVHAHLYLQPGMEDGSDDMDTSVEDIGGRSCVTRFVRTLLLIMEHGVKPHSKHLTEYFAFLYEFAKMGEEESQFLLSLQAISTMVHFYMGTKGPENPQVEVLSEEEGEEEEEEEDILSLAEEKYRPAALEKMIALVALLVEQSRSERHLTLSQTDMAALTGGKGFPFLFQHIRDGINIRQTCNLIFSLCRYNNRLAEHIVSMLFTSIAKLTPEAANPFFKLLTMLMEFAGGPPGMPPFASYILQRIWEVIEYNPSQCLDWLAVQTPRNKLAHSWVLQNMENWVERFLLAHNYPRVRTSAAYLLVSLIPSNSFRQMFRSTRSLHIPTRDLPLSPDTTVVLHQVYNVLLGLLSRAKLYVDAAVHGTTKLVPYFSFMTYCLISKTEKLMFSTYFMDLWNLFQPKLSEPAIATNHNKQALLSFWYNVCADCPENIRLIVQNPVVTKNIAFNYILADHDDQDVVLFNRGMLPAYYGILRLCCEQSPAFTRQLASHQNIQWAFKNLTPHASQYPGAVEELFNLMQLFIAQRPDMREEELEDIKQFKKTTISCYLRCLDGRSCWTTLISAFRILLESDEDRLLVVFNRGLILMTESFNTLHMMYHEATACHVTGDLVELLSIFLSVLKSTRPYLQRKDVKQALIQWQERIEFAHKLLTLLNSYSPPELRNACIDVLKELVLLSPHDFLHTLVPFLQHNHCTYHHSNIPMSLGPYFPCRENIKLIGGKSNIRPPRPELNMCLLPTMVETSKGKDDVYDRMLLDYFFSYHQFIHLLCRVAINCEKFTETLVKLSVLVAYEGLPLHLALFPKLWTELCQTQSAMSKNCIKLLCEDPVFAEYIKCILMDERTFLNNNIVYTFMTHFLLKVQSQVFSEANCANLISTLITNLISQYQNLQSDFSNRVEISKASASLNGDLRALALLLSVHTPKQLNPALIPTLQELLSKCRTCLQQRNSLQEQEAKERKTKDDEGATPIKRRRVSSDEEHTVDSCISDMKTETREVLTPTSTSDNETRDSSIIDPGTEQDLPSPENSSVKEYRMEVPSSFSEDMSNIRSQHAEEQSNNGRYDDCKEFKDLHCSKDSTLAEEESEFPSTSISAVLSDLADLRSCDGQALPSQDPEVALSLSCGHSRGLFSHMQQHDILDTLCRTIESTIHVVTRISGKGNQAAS

O=C(CCl)N[C@H]1CC[C@@H](CO)CC1
inactive: USP34 -0.402 | USP36 -0.283 | USP38 -0.651 | USP39 -0.098 | USP4 -0.775
